Luc counter – blocks Kinase-Glo luciferase, a counter-screen artifact; Potency, µM (titrated, usually from 38.3 µM), without a hit: at the highest dose activity change, negative = inhibition, hits mostly inhibitors; Kinase-Glo luciferase, ATP luminescence, 8 min; actives 0.28% (n = 200,000); AID 1379; Q27757; note: nearly all actives have a fitted effect of over 60% in size
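Luminescence was the read-out, taken after 8-minute incubation at ambient temperature. Luciferase turned over luciferin with 10 uM ATP in imidazole pH 7.2 buffer containing KCl, MgCl2, Tween 20 and BSA.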
Gal4-VP16 FLuc – Gal4-VP16 reporter inhibition counter-screen; Drosophila S2 Gal4-VP16 UAS-luciferase, luminescence, 20 h; Potency, µM (titrated, usually from 53.6 µM), without a hit: top-dose activity, negative = inhibition, most hits filed as inhibitors; actives 3.5% (n = 310,000); AID 2546;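 note: Gal4-VP16 expression switched on by copper sulfate through the metallothionein promoter; nearly all actives have a fitted effect of over 50% in size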
RORg inh – inhibitors of mouse ROR gamma transcriptional activity. Drosophila S2 Gal4-RORgamma UAS-luciferase reporter, 20 h. Potency, µM (top dose mostly 53.6 µM), without a hit: top-dose activity change, negative = inhibition, usual class: inhibitors. actives 5.4% (n = 310,000); note: nearly all actives have a fitted effect of over 60% in size
Target sequence (P51450 whole entry, looked up, the tested form may be a part): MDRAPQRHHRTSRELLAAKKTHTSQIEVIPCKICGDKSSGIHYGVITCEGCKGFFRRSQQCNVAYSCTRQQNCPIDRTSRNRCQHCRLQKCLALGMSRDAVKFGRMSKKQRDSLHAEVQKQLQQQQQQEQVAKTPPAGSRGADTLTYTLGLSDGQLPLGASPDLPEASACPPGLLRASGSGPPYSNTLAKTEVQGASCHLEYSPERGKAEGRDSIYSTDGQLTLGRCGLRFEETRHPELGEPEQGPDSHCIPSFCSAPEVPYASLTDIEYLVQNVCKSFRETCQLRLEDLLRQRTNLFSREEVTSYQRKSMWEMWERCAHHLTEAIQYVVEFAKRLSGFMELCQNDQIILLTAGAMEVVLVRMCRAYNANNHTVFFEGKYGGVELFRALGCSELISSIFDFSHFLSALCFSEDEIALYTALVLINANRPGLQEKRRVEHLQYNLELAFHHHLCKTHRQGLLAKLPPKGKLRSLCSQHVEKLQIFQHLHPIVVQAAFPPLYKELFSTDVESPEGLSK
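Drosophila Schneider cells stably carrying a metallothionein-driven Gal4 DBD–ROR gamma fusion and a UAS-Photinus luciferase reporter were exposed to compound for 1 hr, then induced with copper sulfate (700 uM final) for 20 hr at ambient temperature before luminescence reading.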
* = called active by the depositor; ? = inconclusive; / = no result given; [ ] = another dose, or the depositor's remark. An excerpt weighted towards active compounds, which were near 6.4% of everything screened. Calls come from the whole dose curve; as a rule, active = well fitted curve in the direction sought with a large enough effect; inconclusive = small, poorly fitted or top-dose-only effect, or another doubt; inactive = no such curve, though single readings can be large; an effect the other way counts as inactive or inconclusive. % is set by controls: 0 for no effect and ±100 for the full control effect; potency is the fitted concentration of half-maximal effect.

SMILES | Luc counter | Gal4-VP16 FLuc | RORg inh
COc1ccc2nc(N3C(=O)/C(=C/c4ccccc4)NC3=S)sc2c1 | -2.4% | 1.41µM* | 1.41µM*
Cc1nc2sc(C(c3ccccc3)N3CCN(C)CC3)c(O)n2n1 (centres undefined) | / | -9.8% | 9.7%
Cc1ccc(NC(=S)N2CCCC(c3nc4ccccc4[nH]3)C2)cc1 (centres undefined) | 4.3% | -4.0% | ?
CCCCCCCc1c(C)nc(N2CCOCC2)[nH]c1=O | -3.2% | 9.4% | -8.1%
COc1ccc(CC(=O)Nc2cccc(-c3nnc(-c4cccc(C)c4)o3)c2)cc1OC | 1.5% | 7.94µM* | ?
Oc1ccc(Br)cc1CNc1cccc2cccnc12 | / | -20.7% | -28.0%
CCC(C)c1ccc(OCCn2cc(/C=N/NC(=O)CSc3nnc(C)s3)c3ccccc32)cc1 (centres undefined) | -0.6% | 22.4µM* | ?
CCOc1ccc(S(=O)(=O)Nc2cc(SCC(=O)O)c(O)c3ccccc23)cc1 | / | ? | 10µM*
O=C(NC(=S)Nc1cc(-c2nc3ccccc3[nH]2)ccc1Cl)c1ccc2c(c1)OCO2 | -8.8% | -11.2% | 12.6µM*
O=C(N/N=C/c1ccc2c(c1)OCO2)c1ccc(NC(=O)c2ccc(F)cc2)cc1 | / | 0.0% | 10µM*
CC12CCC(=O)N1C(C(=O)Nc1ccc(F)cc1)CS2 (centres undefined) | / | 6.8% | -1.9%
CC(Sc1nc2ccccc2s1)C(=O)Nc1nnc(C(C)C)s1 (centres undefined) | -1.0% | ? | 2.82µM*
Cc1cc(C)cc(N2C(N)=NC(N)=NC2c2ccccc2F)c1 (centres undefined) | / | 1.8% | 24.2%
Nc1c(CC(=O)O)cccc1C(=O)c1ccc(Br)cc1 | / | 5.9% | -10.9%[10 µM]
O=[N+]([O-])c1cccc(C2=NC(c3ccccc3)CO2)c1 (centres undefined) | 0.5% | -12.1% | -1.3%
O=C1Oc2ccccc2C(=O)C1C(CC(O)c1ccc(-c2ccc(Br)cc2)cc1)c1ccccc1 (centres undefined) | / | -8.5% | ?
COc1ccc(/C=C2\SC(=S)N(CC(=O)OCC(=O)Nc3ccc(C)cc3Cl)C2=O)cc1 | / | 6.4% | -0.8%
COC(=O)[C@H](COC(C)(C)C)NC(=O)O[C@H]1C(=O)c2cc(OC)ccc2O[C@@H]1c1ccc(OC)c(Br)c1 | 3.1% | 2.3% | 0.2%
CC(=O)Oc1cc2c(c(C)c1OC(C)=O)CC=C1[C@]3(C)CC[C@]4(C)CC[C@@](C)(C(=O)O)CC4[C@]3(C)CC[C@]12C (some centres undefined) | -3.2% | 11.2µM* | ?
Cc1ccccc1C(=O)NNC(=S)NC(=O)c1ccccc1 | 2.2% | 2.82µM* | 0.794µM*
CCN(CC)S(=O)(=O)c1cc(NC(=O)CSc2nc3c(cc2C#N)C(=O)CC(C)(C)C3)ccc1C | 2.9% | 24.1% | 15.0%
COc1cc(NC(=S)NCCC(c2ccccc2)c2ccccc2)c(OC)cc1Cl | / | 3.16µM* | 5.01µM*
CC(NC(=O)C12CC3CC(C)(CC(C)(C3)C1)C2)c1ccncc1 (centres undefined) | / | -11.1% | 19.3%
S=c1[nH]nc(CN2CCCC2)n1Cc1ccccc1 | 1.6% | -8.1% | 11.2µM*
CC(C)CN1CC[C@@]2(CCCN(S(=O)(=O)c3ccccc3)C2)C1 | -1.2% | -15.6% | -12.0%
SMILES | Luc counter | Gal4-VP16 FLuc | RORg inh
CN=c1scc(C)n1/N=C/c1ccc(O)cc1O | -17.5% | 1.26µM* | 0.631µM*
Cc1ccccc1C(=O)NNC(=O)c1ccc(Br)cc1 | -2.6% | 20.3% | 7.4%
COc1ccc(CNC(=O)COC(=O)/C=C/c2cccc(Br)c2)cc1 | -0.5% | 1.3% | -35.9%
Cc1ccc(-c2cc(-c3ccccc3)[nH]c(=S)c2C#N)cc1 | 2.9% | ? | ?
O=C(Nc1ccc(-c2cn3ccsc3n2)cc1)C1CCCC1 | 11.2µM* | 5.8% | 1.2%
CCN1C(C)=C(C(=O)OC)C(c2ccccc2)N2C(=O)[C@@]3(C(=O)OC)O[C@@]12C1C(=O)N(C)C(=O)C13 (some centres undefined) | / | -4.3%[10 µM] | -6.5%[10 µM]
COc1ccc(-c2nc3ccccc3c(=O)n2O)cc1 | / | ? | 12.6µM*
O=S(=O)(c1ccc(NC(=S)Nc2ccc(OC(F)F)cc2)cc1)N1CCOCC1 | 2.7% | 13.2% | -3.2%
Cc1ccc(/C=N/Nc2nnc(Cl)c3ccccc23)cc1 | ? | 12.6µM* | 3.16µM*
CCOc1cc(C(=S)N2CCC(O)CC2)ccc1OS(=O)(=O)c1ccc(Br)cc1 | -4.4% | -1.9% | 30.0%
CNC(=S)NCCc1ccc(OC)c(OC)c1 | -1.8% | -4.5% | -20.8%
CNC(=O)c1ccc(NC(=O)Nc2ccccc2)cc1 | / | 17.5% | 10.6%
COc1ccccc1C1=NNC(=NCc2ccccc2)SC1 | -5.8% | -5.0% | 11.2µM*
COCCn1c(SCCOc2ccccc2)nc2ccccc2c1=O | 1.9% | -14.0% | 14.7%
O=C(CC(Nc1cccc(Cl)c1Cl)C(=O)OCC(=O)c1cccs1)c1ccccc1 (centres undefined) | 0.5% | -10.1% | 19.7%
Clc1cnc(Nc2cccnc2)c(Cl)c1 | / | 0.4% | -18.9%
O=C(CN(c1ccc(Cl)cc1)S(=O)(=O)c1ccc(Cl)c([N+](=O)[O-])c1)NCCc1ccc(F)cc1 | 0.2% | 7.08µM* | 7.94µM*
COc1c(/C=N/NC(N)=S)c(C)nn1-c1ccccc1 | -2.3% | ? | 7.08µM*
O=C(NC(=S)Nc1nc2c(s1)CSc1ccccc1-2)c1ccccc1 | -2.4% | ? | 15.8µM*
COCc1nnc(NC(=O)c2cc(C(=O)OC)cc([N+](=O)[O-])c2)s1 | 1.6% | 4.1% | -31.1%
CC1=C(CC[C@H](C)CO)O[C@@H]2C[C@@H]3[C@H]4CC[C@H]5C[C@@H](O)CC[C@]5(C)[C@@H]4CC(=O)[C@@]3(C)[C@@H]12 | -3.0%[7.66 µM] | / | /
Cc1ccc(C(=O)NC(=S)Nc2ccc(N3CCOCC3)cc2)cc1C | -0.1% | ? | 2µM*
O=C(COC(=O)c1ccccn1)Nc1nc(-c2ccccc2)cs1 | / | 17.2% | ?
CC(=O)c1ccc(NC(=O)c2cc(C)nc3ccccc23)cc1 | / | 4.4% | ?
C/C(=N\NC(=O)c1ccco1)c1cccc2ccccc12 | / | 3.4% | 14.8%
SMILES | Luc counter | Gal4-VP16 FLuc | RORg inh
Cc1nn(C)c(C(=O)N/N=C/c2ccc(C(F)(F)F)cc2)c1[N+](=O)[O-] | 0.0% | ? | 17.2%
S=c1[nH]nc(-c2ccccn2)n1/N=C/c1c(Cl)cccc1Cl | / | 1.3% | ?
Cc1ccc(OC(C)C(=O)Nc2ccncc2)cc1C (centres undefined) | / | ? | 1.1%[1.91 µM]
Cc1ccc(Cn2cccc2/C=N/NC(=S)Nc2ccc(C)cc2)cc1 | 0.7% | 3.98µM* | 0.398µM*
CCOc1ccccc1/C=C/c1cc(C(=O)O)c2ccccc2n1 | / | 0.6% | -2.2%
CCN(CC)c1ccc(C(=O)N/N=C/c2ccccc2OC(F)F)cc1 | -1.9% | ? | 2.51µM*
O=C(N/N=C/c1ccc(Br)s1)Nc1ccccc1 | 0.1% | ? | -72.1%
O=S(=O)(Nc1ncccn1)c1ccc(NC(=S)Nc2cccc(Cl)c2)cc1 | / | ? | 11.2µM*
CCCCCCCN=CC1=C(O)CC(c2ccccc2)CC1=O (centres undefined) | -7.1% | -12.5% | -2.7%
Cc1n(Cc2ccccc2)c2ccccc2[n+]1Cc1ccccc1 | / | ? | -20.3%[1.91 µM]
O=C(NNc1nc2ccc(F)cc2s1)c1cccc(F)c1 | 2.6% | ? | 3.98µM*
Nc1cnn([C@@H]2O[C@H](CO)[C@@H](O)[C@H]2O)c(=O)n1 | / | 4.6% | 4.5%
Cc1cc(C(=O)NCc2csc(-c3ccccc3)n2)no1 | / | ? | 32.5%
O=C(N/N=C/c1ccc(Br)s1)c1cccs1 | / | 5.01µM* | 3.16µM*
COc1ccccc1N1CCN(C2=NS(=O)(=O)c3ccccc32)CC1 | -2.1% | -1.1% | -6.1%
COc1ccc2[nH]c3c(=O)n(Cc4ccc(C(=O)N5CCCC5)cc4)c(=S)[nH]c3c2c1 | -4.1% | -5.8% | 21.1%
